Screening data deposited in PubChem by National Center for Advancing Translational Sciences (NCATS).
HPGD block: HPGD (human) dehydrogenase inhibition; P15428; purified HPGD, NADH fluorescence kinetic, PGE2 substrate; Potency, µM, actives largely listed as inhibitors; 150,000 compounds, 4.3% hits; AID 894
Target sequence (P15428 whole entry, looked up): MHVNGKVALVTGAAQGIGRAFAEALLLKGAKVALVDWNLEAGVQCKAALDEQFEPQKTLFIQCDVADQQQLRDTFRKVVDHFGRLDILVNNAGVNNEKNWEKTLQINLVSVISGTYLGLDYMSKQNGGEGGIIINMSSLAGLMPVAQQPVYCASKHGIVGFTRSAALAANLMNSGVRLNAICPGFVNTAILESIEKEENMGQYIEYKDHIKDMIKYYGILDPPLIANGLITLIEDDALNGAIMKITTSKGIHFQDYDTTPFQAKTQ
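20 nM HPGD preincubated 15 min at room temperature with compound in 50 mM Tris-HCl pH 8, 0.01% Tween 20. Started with 1 mM NAD+ and 30 uM prostaglandin E2; NADH fluorescence (360/450 nm) read 5 times over 30-s intervals, last minus first.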
JMJD2E inh: inhibitors of human JMJD2E histone demethylase | B2RXH2 | JMJD2E catalytic domain, FDH-coupled NADH fluorescence (FDH is formaldehyde dehydrogenase) | Potency, µM (series often up to 57.1 µM), usual class: inhibitors | 230,000 compounds, 1.6% hits; note: nearly all actives have a fitted effect of over 50% in size
Target sequence (B2RXH2 1-337 limits assumed): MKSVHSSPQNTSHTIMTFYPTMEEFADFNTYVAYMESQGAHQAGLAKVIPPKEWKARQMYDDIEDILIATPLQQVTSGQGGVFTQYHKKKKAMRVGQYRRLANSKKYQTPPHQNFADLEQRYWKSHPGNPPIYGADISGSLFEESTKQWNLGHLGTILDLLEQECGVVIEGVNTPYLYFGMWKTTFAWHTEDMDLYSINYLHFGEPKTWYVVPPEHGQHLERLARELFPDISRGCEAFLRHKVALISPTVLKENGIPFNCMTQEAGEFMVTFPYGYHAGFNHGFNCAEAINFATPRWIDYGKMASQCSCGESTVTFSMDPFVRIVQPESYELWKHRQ
ALDH1A1 block: ALDH1A1 (human) enzyme inhibition; P00352; Purified ALDH1A1, NADH fluorescence, propionaldehyde substrate; Potency, µM (doses to about 75.3 µM), hits mostly inhibitors; 220,000 compounds, 7.3% hits; AID 1030
PNC assembly inh: blocks assembly of the perinucleolar compartment; PC3M PTB-GFP, PNC prevalence imaging, 16 h; hits give low values; activity change (PNC), negative = inhibition, % at 10 µM; 140,000 compounds, 3.1% hits; AID 2417;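 active = readout at or below -70, meaning at least 70% loss of cells showing the perinucleolar compartment, a nuclear body marking cancer cells; inconclusive = readout between -30 and a set limit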
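Compounds are pinned in duplicate onto adhered PC3M cells stably expressing GFP-tagged PTB and incubated 16 h at 37 C. Cells are then fixed, nuclei stained with Hoechst, and PNC-positive cells counted.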
A number is an active result; . = inactive; ? = inconclusive; / = no result given; ! = not active in a repeat; [ ] = dose if it differs, or a comment. This is a sample that favours compounds with a hit; in the whole collection about 11% have one here. Unless noted, calls come from the whole dose curve; as a rule, active = well fitted inhibition curve with a large enough effect (not every such curve was filed as active); inconclusive = small, poorly fitted or top-dose-only effect, or another doubt; inactive = no such curve, though single readings can be large or run the other way.

SMILES | HPGD block | JMJD2E inh | ALDH1A1 block | PNC assembly inh
c1ccc(-c2n[nH]c3ccccc23)cc1 | 14µM | ? | ? | .
O=C(CNC1CCCC1)Nc1ccc(N2CCCCCC2)cc1 | / | 8.9µM | 20µM | /
CC(C)[C@@H]1NC(=O)c2cc([N+](=O)[O-])cc(I)c2NCC[C@@H](C(N)=O)NC(=O)[C@H](CO)NC1=O | . | . | . | .
CCN(CC)C(=O)C(=O)c1cn(CC(=O)N2CCc3ccccc3C2)c2ccccc12 | / | . | 0.71µM | /
Cc1ccc(OCCCC(=O)Nc2ccc3c(c2)OCO3)cc1 | . | . | ? | .
c1coc(-c2nnc3sc(C4CCCCC4)nn23)c1 | 25µM | . | 13µM | .
COCC(=O)N1CCN(c2cccc(Cl)c2)CC1 | / | . | . | /
COc1cccc(-c2cncnc2Nc2ccccc2)c1 | / | / | . | /
Cc1c(Cc2ccc3c(c2)OCO3)sc(NC(=O)C2CC2)c1C(N)=O | / | . | / | /
CN(C)c1ccc(/C=[N+](\[O-])C2SC(=S)N(C)C2(C)C)cc1 (stereo unspecified) | . | ? | 0.45µM | .
CCOC(=O)CCN1C(=O)[C@H]2[C@H]3[C@H](O)[C@H](O)C/C(=N/OC[C@@H](O)COCc4ccco4)[C@H]3CC[C@@H]2C1=O | / | / | .[13.5 µM] | /
CCN(CC)C(=S)SCC(=O)Nc1ncc2c(n1)CC(C)(C)CC2=O | / | . | / | /
CC(/C=N/NC(=O)CSc1ccccn1)=C\c1ccc(C(C)C)cc1 | . | . | 25µM | .
O=C(CSc1nnnn1Cc1ccccc1)c1ccc(F)cc1 | / | . | / | /
COc1ccc(-c2[nH]c(-c3ccc(Cl)cc3)nc2SCC(=O)Nc2nccs2)cc1 | . | . | . | .
CC[C@@H](C)CN1C(=O)N[C@@H](c2ccccc2)C(C(C)=O)=C1C | . | .[11.4 µM] | .[13.5 µM] | /
COc1c(Cl)ccc(Cl)c1C(=O)OCC(=O)O | . | . | 22µM | .
Cc1cc(Cl)ccc1OCC(=O)N(Cc1ccco1)C1CCS(=O)(=O)C1 (stereo unspecified) | / | . | / | /
O=C(Nc1ccc2nc(-c3ccco3)[nH]c2c1)c1cccs1 | ? | . | 7.1µM | .
CC(C)CC(NC(=O)C1CCC(C)CC1)C(=O)NCc1ccco1 (stereo unspecified) | / | . | . | /
COC(=O)[C@@]1(Cc2ccc(OC)cc2)[C@H]2c3cc(C(=O)N4CCCC4)n(CCc4ccc(O)c(OC)c4)c3C[C@H]2CN1C(=O)c1ccccc1 | . | . | . | /
O=C1CCCC2[C@@H]3CCC[N@+]4([O-])CCC[C@H](CN12)C34 (stereo partly specified) | . | . | . | /
Cc1c(C(=O)O)cccc1[N+](=O)[O-] | . | / | . | /
O=C(O)CCC(=O)c1ccc[nH]1 | . | / | .[13.5 µM] | /
Cn1c(=O)c2[nH]c(-c3ccccc3)c(O)c2n(C)c1=O | ? | . | 11µM | .
SMILES | HPGD block | JMJD2E inh | ALDH1A1 block | PNC assembly inh
O=C(NC1CC2CCCC(C1)N2S(=O)(=O)c1ccccc1)C1CCCCC1 (stereo unspecified) | . | . | 28µM | .
COC(=O)c1cc(=O)n(Cc2ccccc2)c(=NCc2ccccc2)s1 | / | ? | . | /
C/C(=N/N1CCN(Cc2cccc3ccccc23)CC1)c1ccco1 | / | . | / | /
CN1CCN(NC(=S)NC(C)(C)CC(C)(C)C)CC1 | / | . | . | /
CC(=O)OCC1=C(C(=O)O)N2C(=O)C(NC(=O)Cc3cccs3)C2SC1 (stereo unspecified) | 20µM | ? | . | /
Cc1ccc(OCC(=O)NC(=S)Nc2cccc(NC(=O)c3ccccc3Cl)c2)cc1 | . | . | 12.6µM | .
CSc1cccc(NC(=O)CN2C(=O)c3ccccc3S2(=O)=O)c1 | . | . | ? | .
CCCCCCC#CC1C=CC(OC(C)=O)C(COC(C)=O)O1 (stereo unspecified) | / | / | 3.2µM | /
COCCCNC(=O)c1ccc(-n2nc(C(F)(F)F)cc2-c2cccs2)cc1 | 14µM | . | 20µM | .
O=C1N[C@@H](Cc2ccccc2)C(=O)N2CCCC12 (stereo partly specified) | . | / | . | /
O=C1N/C(=C/c2cccs2)C(=O)N1Cc1ccccc1F | / | . | ? | /
C=CCn1c(C)c(C(C)=O)c(SC)nc1=S | . | . | . | -84
O=C(CCc1ccc(O)cc1)c1c(O)cc(O)cc1O[C@H]1OC(CO)C(O)C(O)C1O (stereo partly specified) | 25µM | ? | . | /
c1ccc2sc(Nc3nc4cc5c(cc4s3)OCO5)nc2c1 | ? | . | ? | -124
Cc1nn(-c2ccccc2)nc1C(=O)Nc1nnc(C(F)(F)F)s1 | / | . | / | /
CC(C)CCc1noc(CN2CCN(c3ccc(Cl)cn3)CC2)n1 | / | . | 4µM | /
Cc1scc(C(=O)NCc2ccco2)c1-c1ccccc1 | 32µM | . | ? | ?
N#C/C(=C\c1ccc(N2CCOCC2)o1)c1nc2ccccc2[nH]1 | . | ? | ? | .
O=C1C2C3C=CC(C2C(=O)N1C1CCCCC1)C1C2C(=O)N(C4CCCCC4)C(=O)C2C31 (stereo unspecified) | . | . | 1.4µM | .
Cc1ccc(NC(=S)NNC(=O)c2nn(C)c(C)c2Cl)cc1 | . | 12.6µM | ? | .
O=C(COC(=O)c1ccc([N+](=O)[O-])o1)Nc1nc2ccccc2s1 | / | ? | 32µM | /
O=S(=O)(c1ccc(Cl)c(Cl)c1)c1snnc1-c1ccccc1 | . | . | . | .
O=C(CSc1nnnn1-c1ccc2c(c1)OCCO2)OC1CCCCC1 | . | . | 5µM | .
CN(C)S(=O)(=O)c1ccc2nnn(O)c2c1 | / | . | . | /
C#CCOCCOCCOCCNc1nc(N2CCN(C(=O)C(Cc3cc4ccccc4[nH]3)n3cc(C(N)Cc4ccc(O)cc4)nn3)CC2)nc(N2CCN(C(=O)C(Cc3cc4ccccc4[nH]3)n3cc(C(N)Cc4ccc(O)cc4)nn3)CC2)n1 (stereo unspecified) | / | . | ? | /
SMILES | HPGD block | JMJD2E inh | ALDH1A1 block | PNC assembly inh
O=C(NC1CC2CCCC(C1)N2Cc1ccccc1)C1CCCCC1 (stereo unspecified) | / | . | . | /
CN(Cc1ccccc1)S(=O)(=O)c1ccc(NC(=S)NC(=O)C(C)(C)C)cc1 | . | . | 13µM | .
C=CCn1c(Cc2c[nH]c3ccccc23)n[nH]c1=S | . | . | 8.9µM | .
C[N+](C)(C)CCOP(=O)(O)OP(=O)([O-])OC[C@H]1O[C@@H](n2ccc(N)nc2=O)[C@H](O)[C@@H]1O | . | . | . | -105.3
O=C(CCc1nnc(COc2ccccc2)o1)NC1(c2ccccc2)CC1 | / | . | . | /
COc1ncc2nc(C)c(=O)n(Cc3ccc(F)cc3)c2n1 | / | / | . | /
CC(C)(C)c1ccc(C(=O)c2c[nH]c(C(=O)NCC3CCCO3)c2)cc1 (stereo unspecified) | 13µM | . | . | .
O=C(CN1C(=O)/C(=C2\SC(=S)N(C3CCS(=O)(=O)C3)C2=O)c2ccccc21)Nc1ccccc1 (stereo unspecified) | . | . | 7.1µM | .
CC(=O)Nc1ccc(S(=O)(=O)NC2=C(N3CCN(Cc4ccccc4)CC3)C(=O)c3ccccc3C2=O)cc1 | . | . | 16µM | ?
Cc1c(NC(=O)C(=O)/C=C(\O)c2ccc(Br)cc2)c(=O)n(-c2ccccc2)n1C | . | . | . | .
COc1ccc(OC)c(N(CC(=O)Nc2cccnc2)S(=O)(=O)c2ccc(C)cc2)c1 | 7.1µM | . | . | .
O=c1oc2ccccc2c(NC(c2ccccc2)c2ccccc2)c1[N+](=O)[O-] | . | . | 22µM | .
S=C(Nc1ccc2nsnc2c1)N1CCCCC1 | . | 11µM | ? | .
Cc1ccc(C2NC(c3ccc(C)cc3)C(C)C(=O)C2C)cc1 (stereo unspecified) | / | . | / | /
Cc1ccc(NC(=O)c2ccccc2F)nc1 | . | ? | ? | ?
